Most compounds without a hit are left out; they make up all but 6.6% or so of the library.
KB-V1 cytotox: qHTS assay for MDR1-selective chemotherapeutics: Primary screen using the drug-selected MDR subline cells KB-V1; KB-V1 MDR cells viability, CellTiter-Glo, 72 h; Potency, µM (titrated, usually from 46.1 µM), usual class: cytotoxic; hit rate 3.4% among 400,000; AID 1347076, 2019; also: % is scaled to controls: 0 for no effect and ±100 for the full control effect; nearly all actives have a fitted effect of over 60% in size
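Drug-selected KB-V1 cells, grown in DMEM lacking phenol red with 10% FBS, receive compound titrations; after three days at 37 degrees C, surviving cell ATP is quantified by CellTiter-Glo luminescence and responses normalized and curve-fitted.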
KB-3-1 cytotox: qHTS assay for MDR1-selective chemotherapeutics: Primary screen using the parental adenocarcinoma cell KB-3-1; KB-3-1 viability, CellTiter-Glo ATP luminescence, 72 h; Potency, µM (top dose mostly 46.1 µM), actives largely listed as cytotoxic; hit rate 1.4% among 400,000; also: % is scaled to controls: 0 for no effect and ±100 for the full control effect; nearly all actives have a fitted effect of over 60% in size
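Luminescent ATP read-out (CellTiter-Glo) measures survival of drug-naive KB-3-1 cells after 72 h compound exposure at 37 °C. Titration series was screened from lowest to highest concentration, with DMSO vehicle plates as background controls.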
TGFb SMAD3 inh: qHTS for Inhibitors of TGF-b; Potency, µM (top dose mostly 46.1 µM), for the others: at the highest dose activity, negative = inhibition, hits mostly inhibitors; AID 588855, 2011; hit rate 1.2% among 410,000; HepG2 CAGA-GFP TGF-b/SMAD3 reporter, GFP fluorescence, 18 h; TGF-beta stimulated, 500 pg/mL final; also: % is scaled to controls: 0 for no effect and ±100 for the full control effect; nearly all actives have a fitted effect of over 65% in size
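Read-out: total well GFP (ex488/em500-530) summed from mean per-cell fluorescence. Cells: HEPG2 CAGA-GFP, 1% FBS DMEM, 18 h at 37 degrees C with 500 pg/mL final TGF-beta. Unstimulated wells served as the full-inhibition control; stimulated DMSO wells = 0%.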
HT1080NT lethal: qHTS for induction of synthetic lethality in tumor cells producing 2HG: qHTS for the HT-1080-NT fibrosarcoma cell line; HT-1080-NT fibrosarcoma viability, CellTiter-Glo ATP luminescence, 48 h; Potency, µM (highest dose often 46.1 µM), for the others: top-dose activity, negative = less viability, most hits filed as cytotoxic; AID 686970, 2013; hit rate 1.6% among 360,000;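 also: NT is the 2HG producing partner of a matched IDH1 knockdown line; 0% = DMSO-treated cells and -100% = media-only wells without cells; nearly all actives have a fitted effect of over 55% in size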
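Compounds were tested in concentration-response format on HT-1080-NT cells for 48 hours at 37 degrees C. Cell viability came from CellTiter-Glo luminescence; curves were classified by r2, response magnitude and activity.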
HT1080 IDH1KD tx: qHTS for induction of synthetic lethality in tumor cells producing 2HG: qHTS for the HT-1080-IDH1KD cell line. HT-1080 IDH1 knockdown viability, ATP luminescence, 48 h. Potency, µM (series often up to 46.1 µM), for the others: at the top dose activity, negative = toxicity, actives largely listed as cytotoxic. hit rate 2% among 360,000;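 also: 0% = DMSO wells and -100% = cell-free medium wells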
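After a 2 h attachment period, IDH1KD HT-1080 cells took pin-transferred compound for 48 h at 37 °C; ATP-based luminescence after 10 min room-temperature reagent incubation reported viability.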
HepG2 tox-1: qHTS for Inhibitors of TGF-b: Cytotox Counterscreen. HepG2 CAGA-GFP viability, ATP luminescence, 18 h. Potency, µM (doses to about 46.1 µM), inactives show top-dose activity change, negative = cytotoxicity, usual class: cytotoxic. hit rate 0.76% among 410,000. AID 588856, 2011
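CellTiter-Glo luminescence gave cytotoxicity after 18 hours at 37 degrees C. The cells were HepG2 CAGA-GFP in 1% FBS DMEM, stimulated with 500 pg/mL TGF-beta after compound addition. %Activity was normalised to no-cell wells (complete cell-killing) and DMSO (no toxicity), and curves were fitted and classified.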
TGFb CAGA inh: qHTS for Inhibitors of TGF-b: Confirmation of Cherry Picks; shares compounds with TGFb SMAD3 inh; HepG2 CAGA-GFP TGF-b reporter, GFP fluorescence, 18 h; cells stimulated with TGF-beta, 500 pg/mL; Potency, µM (titrated, usually from 46.1 µM), inactives show top-dose activity, negative = inhibition, most hits filed as inhibitors; hit rate 63% among 1,600; also: % is scaled to controls: 0 for no effect and ±100 for the full control effect; nearly all actives have a fitted effect of over 65% in size
HepG2 tox-2: qHTS for Inhibitors of TGF-b: Cytotox Counterscreen for Cherry Picks | AID 720535, 2013 | hit rate 27% among 1,600 | shares compounds with TGFb SMAD3 inh | Potency, µM (doses to about 46.1 µM), without a hit: top-dose activity, negative = cytotoxicity, most hits filed as inhibitors | HepG2 CAGA-GFP viability, ATP luminescence, 18 h; cells stimulated with TGF-beta, 500 pg/mL; also: % is scaled to controls: 0 for no effect and ±100 for the full control effect; nearly all actives have a fitted effect of over 70% in size
CCL64 TGFb inh: qHTS for Inhibitors of TGF-b: CCL64 Cells Orthogonal Assay for Cherry Picks; shares compounds with TGFb SMAD3 inh; CCL64 CAGA-GFP reporter, TGF-b stimulated, GFP fluorescence, 18 h; Potency, µM (titrated, usually from 46.1 µM), for inactives: at the top dose activity, negative = inhibition, actives largely listed as inhibitors; hit rate 41% among 1,600; AID 720536, 2013; also: nearly all actives have a fitted effect of over 65% in size
TGFb COP inh: qHTS for Inhibitors of TGF-b: Hit Validation in HepG2 Cells using COP promoter; HepG2 COP-GFP TGF-b reporter, GFP fluorescence, 18 h; cells stimulated by added recombinant TGF-beta; shares compounds with TGFb SMAD3 inh; hit rate 3% among 1,600; Potency, µM (series often up to 46.1 µM), inactives show at the highest dose activity, negative = inhibition, hits mostly inhibitors; also: nearly all actives have a fitted effect of over 70% in size
* marks the source's active call; other numbers are inactive results; [ ] = another dose, or the depositor's remark. Calls follow the shape of the dose curve; as a rule, active = well fitted curve in the direction sought with a large enough effect; inconclusive = small, poorly fitted or top-dose-only effect, or another doubt; inactive = no such curve, though single readings can be large; an effect the other way counts as inactive or inconclusive. Potency is read from the fitted curve at half-maximal effect.

O=C(c1ccc(Cl)c([N+](=O)[O-])c1)N1CCN(S(=O)(=O)c2ccc(Cl)cc2)CC1 was read as KB-V1 cytotox inactive, KB-3-1 cytotox inactive, TGFb SMAD3 inh 10µM*, HT1080NT lethal 0%[9.24 µM], HT1080 IDH1KD tx -17%, HepG2 tox-1 -15%, TGFb CAGA inh 13µM*, HepG2 tox-2 -17%, CCL64 TGFb inh inconclusive and TGFb COP inh -5%.
Screening COc1cc(C2C3=C(COC3=O)OC(C)(C)Oc3cc4c(cc32)OCO4)cc(OC)c1OC (stereo not drawn) returned KB-V1 cytotox 3.7µM*, KB-3-1 cytotox 0.73µM*, TGFb SMAD3 inh 2.8µM*, HT1080NT lethal inconclusive, HT1080 IDH1KD tx inconclusive, HepG2 tox-1 -2%, TGFb CAGA inh inconclusive, HepG2 tox-2 0%, CCL64 TGFb inh inconclusive and TGFb COP inh -2%.
Screening Cc1ccc(S(=O)(=O)N2CCC(C(=O)N/N=C/c3cccnc3)CC2)cc1 returned KB-V1 cytotox inactive, KB-3-1 cytotox inactive, TGFb SMAD3 inh inconclusive, HT1080NT lethal -1%, HT1080 IDH1KD tx -14% and HepG2 tox-1 13%.
`Cc1ccc(NC(=O)CN2CC(C)SC2=NC2CCCCC2)cc1` (stereo not drawn) gave KB-V1 cytotox inconclusive, KB-3-1 cytotox inactive, TGFb SMAD3 inh inconclusive, HT1080NT lethal inconclusive, HT1080 IDH1KD tx -30%, HepG2 tox-1 -33%, TGFb CAGA inh inconclusive, HepG2 tox-2 -12%, CCL64 TGFb inh 8% and TGFb COP inh 17%.
Screening COc1ccccc1NC(=O)c1cc2cc(Br)ccc2cc1O returned KB-V1 cytotox inconclusive, KB-3-1 cytotox 18µM*, TGFb SMAD3 inh 5.6µM*, HT1080NT lethal inconclusive, HT1080 IDH1KD tx inconclusive, HepG2 tox-1 -49%, TGFb CAGA inh 7.3µM*, HepG2 tox-2 8.2µM*, CCL64 TGFb inh 5.8µM* and TGFb COP inh 68%.
`COc1cccc(Cn2cnc3c2c(=O)n(C)c(=O)n3C)c1` gave TGFb SMAD3 inh -30% and HepG2 tox-1 -26%.
